# Screening data as filed in PubChem BioAssay.
# Hits are enriched below; roughly 6.1% of the tested compounds scored in any of these assays.
# ATXN viability = reduces viability in counter-screen for ATXN expression inhibitors; S2 cells (HEK-293 line with an ATXN2-luciferase reporter) viability, CellTiter-Fluor protease fluorescence, 24 h; Potency, µM (doses to about 56.7 µM), usual class: cytotoxic; AID 651635; hit rate 0.49% among 400,000; also: nearly all actives have a fitted effect of over 40% in size
# HepG2 viability = counter-screen for TGF-b inhibitors: cytotoxicity in HepG2 cells; Potency, µM (highest dose often 46.1 µM), for the others: top-dose activity change, negative = cytotoxicity, usual class: cytotoxic; hit rate 0.76% among 410,000; AID 588856; HepG2 CAGA-GFP viability, ATP luminescence, 18 h
#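 CellTiter-Glo luminescence gave cytotoxicity after 18 hours at 37 degrees C. The cells were HepG2 CAGA-GFP in 1% FBS DMEM, stimulated with 500 pg/mL TGF-beta after compound addition. %Activity was normalised to no-cell wells (complete cell-killing) and DMSO (no toxicity), and curves were fitted and classified.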
# Gal4-VP16 FLuc = Gal4-VP16 reporter inhibition counter-screen | Drosophila S2 Gal4-VP16 UAS-luciferase, luminescence, 20 h | Potency, µM (top dose mostly 53.6 µM), for the others: at the highest dose activity, negative = inhibition, actives largely listed as inhibitors | hit rate 3.5% among 310,000 | AID 2546;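 also: Gal4-VP16 expression switched on by copper sulfate through the metallothionein promoter; % is scaled to controls: 0 for no effect and ±100 for the full control effect; nearly all actives have a fitted effect of over 50% in size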
# TGFb SMAD3 inh = blocks TGF-b signaling; HepG2 CAGA-GFP TGF-b/SMAD3 reporter, GFP fluorescence, 18 h; TGF-beta stimulated, 500 pg/mL final; Potency, µM (highest dose often 46.1 µM), for inactives: top-dose activity, negative = inhibition, most hits filed as inhibitors; hit rate 1.2% among 410,000; also: % is scaled to controls: 0 for no effect and ±100 for the full control effect; nearly all actives have a fitted effect of over 65% in size
#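 Read-out: total well GFP (ex488/em500-530) summed from mean per-cell fluorescence. Cells: HEPG2 CAGA-GFP, 1% FBS DMEM, 18 h at 37 degrees C with 500 pg/mL final TGF-beta. Unstimulated wells served as the full-inhibition control; stimulated DMSO wells = 0%.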
# RORgamma inh = blocks mouse ROR gamma transcriptional activity; AID 2551; hit rate 5.4% among 310,000; Potency, µM (series often up to 53.6 µM), for the others: at the top dose activity change, negative = inhibition, actives largely listed as inhibitors; Drosophila S2 Gal4-RORgamma UAS-luciferase reporter, 20 h; also: % is scaled to controls: 0 for no effect and ±100 for the full control effect; nearly all actives have a fitted effect of over 60% in size
# Target sequence (P51450 whole entry, looked up, the tested form may be a part): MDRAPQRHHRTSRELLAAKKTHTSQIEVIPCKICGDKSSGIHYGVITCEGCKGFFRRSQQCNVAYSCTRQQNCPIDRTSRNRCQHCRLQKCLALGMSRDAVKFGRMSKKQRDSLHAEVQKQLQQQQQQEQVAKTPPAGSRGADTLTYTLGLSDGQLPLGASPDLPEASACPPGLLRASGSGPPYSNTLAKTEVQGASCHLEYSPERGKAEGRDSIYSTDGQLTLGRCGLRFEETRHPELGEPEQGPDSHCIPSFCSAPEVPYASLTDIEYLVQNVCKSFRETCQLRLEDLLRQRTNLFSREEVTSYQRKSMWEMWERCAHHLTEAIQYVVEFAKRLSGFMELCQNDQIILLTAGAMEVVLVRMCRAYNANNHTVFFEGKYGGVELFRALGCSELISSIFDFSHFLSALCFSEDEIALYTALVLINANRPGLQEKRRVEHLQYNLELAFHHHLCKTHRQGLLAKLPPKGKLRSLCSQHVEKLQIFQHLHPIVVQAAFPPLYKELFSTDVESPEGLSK
#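 Luciferase reporter read in Schneider cells carrying Gal4-RORγ (mouse) and UAS-Photinus luciferase; cells given compound 1 h before 700 uM copper sulfate induction, then incubated 20 h at ambient temperature.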
# ATXN2 expr inh = inhibitors of ATXN2 expression. HEK-293 ATXN2-luciferase reporter, luminescence, 24 h. Potency, µM (titrated, usually from 57 µM), without a hit: at the highest dose activity change, negative = inhibition, most hits filed as inhibitors. hit rate 0.72% among 360,000. AID 1745845; also: % is scaled to controls: 0 for no effect and ±100 for the full control effect; nearly all actives have a fitted effect of over 55% in size
#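 qHTS (up to 57 uM final) was run with 24 h compound exposure of reporter cells at 37 °C. Each well was multiplexed: SteadyGlo luminescence measured ATXN2-luciferase expression after a fluorogenic Gly-Phe-AFC viability readout (25 uM final).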
# * = called active by the depositor; i = inactive; ? = inconclusive; · = not tested or not shown; [ ] = another dose, or the depositor's remark. Calls follow the shape of the dose curve; as a rule, active = well fitted curve in the direction sought with a large enough effect; inconclusive = small, poorly fitted or top-dose-only effect, or another doubt; inactive = no such curve, though single readings can be large; an effect the other way counts as inactive or inconclusive. Potency is read from the fitted curve at half-maximal effect.
SMILES,ATXN viability,HepG2 viability,Gal4-VP16 FLuc,TGFb SMAD3 inh,RORgamma inh,ATXN2 expr inh
CCOC(=O)C1=NN(C(=O)c2ccco2)C2(CC2)C1,i,-24%,5%,-8%,-4%,11%
CCOC(=O)Cc1csc(NC(=O)Cc2ccccc2)n1,i,-2%,-4%,-15%,3%,7%
CC(C)NC(=S)N/N=C/c1c[nH]c2ccccc12,i,-38%,1.4µM*,-6%,3.5µM*,29%
O=C(c1ccc(Cl)cc1)c1ccc(CN2C(=O)c3ccccc3C2=O)o1,i,-16%,1%,1%,1%,-27%
O=C(Nc1ccc2nc3n(c(=O)c2c1)CCCCC3)c1ccccc1[N+](=O)[O-],i,-12%,-7%,9%,19%,1%
CC(NC(=O)C1CCN(S(=O)(=O)c2ccc3c(c2)oc(=O)n3C)CC1)c1ccccc1 (centres undefined),i,-5%,·,-16%,·,-2%
C/C(CC(=O)Nc1cc(C)ccn1)=N\NC(=O)c1cccc(C)c1,i,-10%,-29%,9%,11µM*,-1%
COc1cc(-c2nc(SCC(=O)Nc3ccc4c(c3)OCO4)c(-c3ccccc3)[nH]2)cc(OC)c1OC,?,-53%,·,-23%,·,?
C/C(=C1/C=Nc2ccccc21)c1ccc(N(C)C)cc1,·,-42%,·,?,·,·
COc1ccc(NC(=O)c2nnn(-c3ccc(C(C)C)cc3)c2C)c(OC)c1,i,-7%,·,15%,·,-10%
Cc1nc2c(-c3ccc(Cl)cc3)c(C)[nH]n2c(=O)c1Cc1ccccc1,?,10µM*,?,11µM*,1.4µM*,?
CCCCCC/C(=N/O)c1ccccn1,?,-29%,16µM*,-25%,5µM*,-16%
CCOC(=O)CN1C(C(=O)c2ccccc2)=C(OC(=O)c2ccccc2)c2ccccc2S1(=O)=O,?,-42%,·,?,·,9%
CC(C)CCNC(=O)Cn1nc(N2CCN(c3ccccc3)CC2)ccc1=O,i,1%,·,7%,·,-7%
COc1ccccc1NC(=O)CN1CCN(CC(=O)Nc2ccc3c(c2)OCO3)CC1,?,-15%,2%,?,-7%,0%
O=C(Nc1ccc(OC(F)F)cc1)Nc1cccc(C(F)(F)F)c1,?,8.9µM*,25µM*,?,?,?
CCS(=O)(=O)c1ncc(N(Cc2ccccc2)Cc2ccco2)c(C(=O)Nc2cccc(Cl)c2C)n1,i,-2%,·,-24%,·,5%
O=C(/C=C/c1ccccc1)Nc1cc(NC(=O)/C=C/c2ccccc2)cc(C(=O)O)c1,i,-1%,-16%,-1%,10%,-14%
Cc1ccc(OCC(=O)Nc2ccc([N+](=O)[O-])cc2)cc1,i,31%,-12%,0%,1%,0%
COC(=O)c1ccc(NC(=O)CN2CCCN(Cc3ccc(Cl)cc3)S2(=O)=O)cc1,i,-18%,·,?,·,-22%
Cc1n[nH]c(=S)n1/N=C/c1ccccc1OCc1ccc(Cl)cc1,i,-13%,?,2%,4.5µM*,34%
CCOc1ccccc1CNC(=O)c1ccc(NC(=O)N2CCSc3ncccc32)cc1,·,9%,·,-28%,·,·
O=c1cc(-c2ccc(F)cc2)nc(SCc2nc(-c3ccc(Cl)cc3)no2)[nH]1,·,-16%,·,0%,·,·
CCCCN=C1NN=C(c2ccc3c(c2)OCCO3)CS1,i,-24%,7.9µM*,6%,4.5µM*,-35%
CCCn1ccc2c(OCC(=O)Nc3ccc(NC(C)=O)cc3)cccc2c1=O,i,-12%,·,7%,·,-1%
SMILES,ATXN viability,HepG2 viability,Gal4-VP16 FLuc,TGFb SMAD3 inh,RORgamma inh,ATXN2 expr inh
Cc1cc(/C=N/NC(N)=S)c(C)n1-c1ccc(Cl)c(Cl)c1,?,-67%,3.2µM*,?,1.4µM*,-29%
O=C(N/N=C/c1ccccn1)c1cc(-c2ccncc2)nc2ccccc12,?,11%,?,9%,8.9µM*,?
Cc1ccc([N+](=O)[O-])cc1N=Nc1c(C)[nH]n(C(N)=S)c1=O,?,-15%,10µM*,?,7.1µM*,·
CC(C)Oc1ccc(/C=C(/NC(=O)c2ccccc2)C(=O)NCCC(=O)O)cc1,i,0%,-17%,-1%,11µM*,8%
COc1ccc(OC)c(CCNC(=O)c2c3c(nc4ccccc24)C(=O)N(C2CCCCC2)C3)c1,·,-27%,·,-19%,·,·
O=C(Nc1nc2ccccc2n1CCN1CCOCC1)c1cn(-c2ccccc2)nc1-c1ccccc1,?,-11%,1.1µM*,-13%,0.63µM*,?
Cc1cnc(C(=O)Nc2ccccc2-c2ccc(C)o2)cn1,i,-25%,?,-2%,7.1µM*,-15%
COc1ccccc1-c1nnc(NC(=O)Cc2ccccc2)o1,i,-21%,3.2µM*,-2%,2µM*,·
CN(C)CCCN(C(=O)CCS(=O)(=O)c1ccccc1)c1nc2cc3c(cc2s1)OCO3,?,-107%,16µM*,?,11µM*,?
S=c1[nH]nc(-c2cc(-c3ccco3)[nH]n2)n1-c1ccccc1,i,-5%,7%,18%,13µM*,-10%
CCc1nc2c(OCC3CCCCC3)cccn2c1N(C)C(=O)c1ccc(C)cc1,28µM*,-41%,·,?,·,-6%
COc1ccc(NC(=S)N(CCN2CCCCC2)Cc2ccco2)cc1,i,0%,-12%,-1%,?,-16%
O=C(Nc1nc2ccccc2n1CCOc1ccccc1)c1ccco1,i,-24%,5µM*,?,2µM*,-20%
CCC1=NN2C(=N)/C(=C\c3cccn3-c3ccc(Br)cc3)C(=O)N=C2S1,i,-6%,-13%,-12%,0%,·
CCNC(=S)NNC(=O)c1cccs1,i,1%,-13%,-6%,11µM*,-9%
CCS(=O)(=O)Nc1ccc(-c2cc(-c3ccccc3)c3cc(C)ccc3n2)cc1,i,-86%,-4%,?,?,-8%
Cc1nc(NCc2ccccc2)c2nc(-c3ccccc3)n(CCCN3CCOCC3)c2n1,·,·,-6%,·,-29%,·
Clc1ccc(C(c2ccccc2)c2c[nH]c3ccccc23)s1 (centres undefined),·,-109%,·,?,·,?
CCOC(=O)c1ccc(NC(=O)c2nc[nH]c2C(=O)NCC(=O)OC(C)(C)C)cc1,?,-22%,16µM*,?,7.1µM*,0%
COc1ccc(-c2ccc(N(C)C)cc2)cc1C1C2C=CCCC2(C)C(=O)N1Cc1ccccc1 (centres undefined),·,-15%,-4%,2%,12%,·
CCC/C=N/Nc1nc2ccccc2s1,·,-38%,?,-11%,11µM*,14%
O=C(NNc1ncnc2ccccc12)c1cccc(Cl)c1,i,25%,-28%,-33%,7.1µM*,·
